Records with an inconclusive call do not appear. Calls of active or inactive are those of the source. Unless noted, calls come from the whole dose curve; as a rule, active = well fitted curve in the direction sought with a large enough effect; inconclusive = small, poorly fitted or top-dose-only effect, or another doubt; inactive = no such curve, though single readings can be large; an effect the other way counts as inactive or inconclusive.
How the values were obtained:
[1] = AP1 Signaling Pathway (AID 357; active = well fitted curve in either direction with a large enough effect, not every such curve was filed as active; note: % is set by controls: 0 for no effect and ±100 for the full control effect); settings: ME-180 AP-1-bla reporter, EGF-induced, beta-lactamase ratio, 5 h; at 7.69 µM (top of the series) unless noted
How it was run: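 In this screen, ME-180 cells in Opti-MEM with 0.5% dialyzed FBS received EC50 EGF and compound titrations for 5 h. AP-1 reporter beta-lactamase was detected via CCF4 ratio, giving AC50 for positive and negative modulators.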

[2] = target: Cytochrome P450 1A2 (Homo sapiens) (UniProt P05177); experiment: p450-cyp1a2 (AID 410; calls by dose curve;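 note: -100% = full effect of reference inhibitor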)
How it was run: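 Read-out is luminescence from luciferin produced by CYP1A2 demethylation of Luciferin-ME (100uM, at Km). Detection reagent stopped the 60 min NADPH-dependent reaction; signals were normalized to 57 uM furafylline.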

[3] = NFAT Signaling Pathway (AID 444; active = well fitted curve in either direction with a large enough effect, not every such curve was filed as active;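 note: carbachol stimulus at about its EC50 of 1 µM final; % is set by controls: 0 for no effect and ±100 for the full control effect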); settings: Jurkat NFAT-bla M1, carbachol, beta-lactamase ratio, 5 h; at 7.69 µM (top of the series) unless noted
How it was run: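 Read-out: CCF4 FRET ratio (460 nm/530 nm) after 1 h RT dye loading, used for %activity and AC50 from titration series. Cells: Jurkat NFAT-β-lactamase/M1 line, treated with compound plus 1 uM carbachol for 5 h, 37 °C.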

[4] = Stat Signaling Pathway (AID 446; active = well fitted curve in either direction with a large enough effect, not every such curve was filed as active;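 note: ME-180 cervical cancer cells given 40 pM IL-6 alongside compound; SIE-controlled beta-lactamase reporter measured as 460/530 nm FRET emission ratio; % is set by controls: 0 for no effect and ±100 for the full control effect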); settings: ME-180 (cervical carcinoma) SIE beta-lactamase reporter, IL-6 stimulated, 5 h; at 7.69 µM (top of the series) unless noted
How it was run: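 Overnight-plated ME-180 cells bearing a STAT Inducible Element beta-lactamase reporter; 5 h co-exposure to compound and 40 pM IL-6; values normalized to 300 pM IL-6 and 125 nM JAK inhibitor controls.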

[5] = target: Mitogen-activated protein kinase 10 (Mus musculus) (UniProt Q61831); experiment: JNK3 AlphaScreen Assay (AID 530; active = well fitted curve in either direction with a large enough effect, not every such curve was filed as active;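 note: kinase came from lysate of stimulated human HepG2 cells; signal reports phosphorylation of biotinylated GST-cJun 1-79 at Ser73 with 10 µM ATP; % is set by controls: 0 for no effect and ±100 for the full control effect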)
How it was run: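 Kinase buffer: 20 mM Tris-HCl pH 7.6, 10 mM MgCl2, 1 mM DTT, 0.1 mM Na3VO4, 0.01% Tween-20; ATP 10 uM. Substrate biotin-GST-cJun(1-79), enzyme from activated HepG2 lysates. Detection by Ser73 phospho-antibody AlphaScreen.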

[6] = target: 3',5'-cyclic-AMP phosphodiesterase 4B (Homo sapiens) (UniProt Q07343); experiment: qHTS Assay for Inhibitors of PDE-IV (AID 607; active = well fitted activation curve with a large enough effect in the main read-out, with a control signal flat, not every such curve was filed as active; note: % of control where 0% means no effect)
How it was run: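 Live HEK293 cells with a modified cyclic nucleotide-gated (CNG) channel report intracellular cAMP via membrane-potential dye fluorescence (ex 535/em 590 nm). Endogenous PDE-IV was targeted. Compounds were tested at up to 22.9 uM final; RO 20-1724 100 uM served as control.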

[7] = target: ATP-dependent 6-phosphofructokinase (Trypanosoma brucei brucei) (UniProt O15648); experiment: qHTS Assay to Find Inhibitors of T. brucei phosphofructokinase: hit validation (AID 492961)
How it was run: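 ADP-Glo luminescence read-out of ADP formed by 1.25 nM PFK from 0.1 mM ATP and 0.5 mM F6P (TEA pH 8.0, 45 min, RT). Compounds titrated; activity normalized to no-enzyme and full-enzyme controls.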

[8] = target: Luciferin 4-monooxygenase (Photinus pyralis) (UniProt P08659); experiment: Biochemical firefly luciferase enzyme assay for NPC (AID 624030);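 note: purified P. pyralis luciferase at 10 nM with luciferin and ATP substrate; 0% = DMSO and -100% = full luciferase inhibition by PTC124 control; nearly all actives have a fitted effect of over 70% in size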
How it was run: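 Direct inhibition of firefly luciferase enzyme (10 nM final, 50 mM Tris Acetate) assessed by luminescence within 5 minutes. Percent activity scaled between DMSO and PTC124 positive control, with concentration-effect curves classified by fit quality and response.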

[9] = S16 Schwann cell viability assay (CellTiter-Glo assay) (AID 624031);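 note: native untransfected S16 rat Schwann cells; cellular ATP luminescence as a viability measure; plate controls were DMSO-treated cells for no effect and cell-free wells for full effect; nearly all actives have a fitted effect of over 70% in size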
How it was run: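 Cells were seeded at 500-750 per well in phenol red-free DMEM with 10% FBS and left overnight. Compounds or DMSO were pinned in, incubation ran 24 h at 37 °C/5% CO2, then CellTiter-Glo reagent was added and luminescence measured.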

[10] = S16 Schwann cell PMP22 intronic element firefly luciferase assay (AID 624032);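 note: plate controls were DMSO for no effect and PTC124 positive control mean for full effect; nearly all actives have a fitted effect of over 30% in size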
How it was run: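 Luciferase reporter of PMP22 intronic-element expression in stably transfected S16 rat Schwann cells, read by ONE-Glo luminescence after 24 h compound exposure at 37 C. Activity scaled between DMSO (0%) and positive-control PTC124; concentration-effect curves quality-classified.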

[11] = S16 Schwann cell PMP22 intronic element beta-lactamase assay (AID 624044; calls by dose curve;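 note: 0% = DMSO and -100% = potassium clavulanate positive control; nearly all actives have a fitted effect of over 15% in size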)
How it was run: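 Beta-lactamase reporter under a PMP22 intronic regulatory element in stable S16 rat Schwann cells; 24 h compound exposure. 460 nm blue signal normalized between DMSO (0%) and potassium clavulanate, with 535 nm FRET tracking viability; curves classed by r2 and response.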

[12] = qHTS profiling for inhibitors of Plasmodium falciparum proliferation (AID 504749);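 note: 0% = DMSO vehicle and full inhibition = artemisinin control; nearly all actives have a fitted effect of over 60% in size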; settings: P. falciparum in erythrocytes, SYBR Green DNA, 72 h, at 28.7 µM (top of the series)
How it was run: (§1)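 In a 72 h erythrocytic culture (37 C, humidified, 5% CO2) at 2.5% hematocrit and 0.3% starting parasitemia, compounds were tested; SYBR Green I in detergent lysis buffer stained parasite DNA overnight.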

3D7 = experiment: as above; settings: P. falciparum in erythrocytes, SYBR Green DNA, 72 h; series mostly up to 28.7 µM
How it was run: as §1

7G8 = experiment: as above; settings: P. falciparum in erythrocytes, SYBR Green DNA, 72 h; series mostly up to 28.7 µM
How it was run: as §1

AA1029 = experiment: as above; settings: P. falciparum in erythrocytes, SYBR Green DNA, 72 h; series mostly up to 28.7 µM
How it was run: as §1

AS120 = experiment: as above; settings: P. falciparum in erythrocytes, SYBR Green DNA, 72 h; series mostly up to 28.7 µM
How it was run: as §1

ATS189 = experiment: as above; settings: P. falciparum in erythrocytes, SYBR Green DNA, 72 h; series mostly up to 28.7 µM
How it was run: as §1

ATS95 = experiment: as above; settings: P. falciparum in erythrocytes, SYBR Green DNA, 72 h; series mostly up to 28.7 µM
How it was run: as §1

C2A = experiment: as above; settings: P. falciparum in erythrocytes, SYBR Green DNA, 72 h; series mostly up to 28.7 µM
How it was run: as §1

CP185 = experiment: as above; settings: P. falciparum in erythrocytes, SYBR Green DNA, 72 h; series mostly up to 28.7 µM
How it was run: as §1

CP191 = experiment: as above; settings: P. falciparum in erythrocytes, SYBR Green DNA, 72 h; series mostly up to 28.7 µM
How it was run: as §1

CP192 = experiment: as above; settings: P. falciparum in erythrocytes, SYBR Green DNA, 72 h; series mostly up to 28.7 µM
How it was run: as §1

CP194 = experiment: as above; settings: P. falciparum in erythrocytes, SYBR Green DNA, 72 h; series mostly up to 28.7 µM
How it was run: as §1

CP201 = experiment: as above; settings: P. falciparum in erythrocytes, SYBR Green DNA, 72 h; series mostly up to 28.7 µM
How it was run: as §1

CP203 = experiment: as above; settings: P. falciparum in erythrocytes, SYBR Green DNA, 72 h; series mostly up to 28.7 µM
How it was run: as §1

CP211 = experiment: as above; settings: P. falciparum in erythrocytes, SYBR Green DNA, 72 h; series mostly up to 28.7 µM
How it was run: as §1

CP215 = experiment: as above; settings: P. falciparum in erythrocytes, SYBR Green DNA, 72 h; series mostly up to 28.7 µM
How it was run: as §1

CP217 = experiment: as above; settings: P. falciparum in erythrocytes, SYBR Green DNA, 72 h; series mostly up to 28.7 µM
How it was run: as §1

CP237 = experiment: as above; settings: P. falciparum in erythrocytes, SYBR Green DNA, 72 h; series mostly up to 28.7 µM
How it was run: as §1

CP238 = experiment: as above; settings: P. falciparum in erythrocytes, SYBR Green DNA, 72 h; series mostly up to 28.7 µM
How it was run: as §1

CP247 = experiment: as above; settings: P. falciparum in erythrocytes, SYBR Green DNA, 72 h; series mostly up to 28.7 µM
How it was run: as §1

CP250 = experiment: as above; settings: P. falciparum in erythrocytes, SYBR Green DNA, 72 h; series mostly up to 28.7 µM
How it was run: as §1

CP252 = experiment: as above; settings: P. falciparum in erythrocytes, SYBR Green DNA, 72 h; series mostly up to 28.7 µM
How it was run: as §1

CP256 = experiment: as above; settings: P. falciparum in erythrocytes, SYBR Green DNA, 72 h; series mostly up to 28.7 µM
How it was run: as §1

Chain of 3',5'-cyclic-AMP phosphodiesterase 4B (Homo sapiens) (Q07343 whole entry, looked up): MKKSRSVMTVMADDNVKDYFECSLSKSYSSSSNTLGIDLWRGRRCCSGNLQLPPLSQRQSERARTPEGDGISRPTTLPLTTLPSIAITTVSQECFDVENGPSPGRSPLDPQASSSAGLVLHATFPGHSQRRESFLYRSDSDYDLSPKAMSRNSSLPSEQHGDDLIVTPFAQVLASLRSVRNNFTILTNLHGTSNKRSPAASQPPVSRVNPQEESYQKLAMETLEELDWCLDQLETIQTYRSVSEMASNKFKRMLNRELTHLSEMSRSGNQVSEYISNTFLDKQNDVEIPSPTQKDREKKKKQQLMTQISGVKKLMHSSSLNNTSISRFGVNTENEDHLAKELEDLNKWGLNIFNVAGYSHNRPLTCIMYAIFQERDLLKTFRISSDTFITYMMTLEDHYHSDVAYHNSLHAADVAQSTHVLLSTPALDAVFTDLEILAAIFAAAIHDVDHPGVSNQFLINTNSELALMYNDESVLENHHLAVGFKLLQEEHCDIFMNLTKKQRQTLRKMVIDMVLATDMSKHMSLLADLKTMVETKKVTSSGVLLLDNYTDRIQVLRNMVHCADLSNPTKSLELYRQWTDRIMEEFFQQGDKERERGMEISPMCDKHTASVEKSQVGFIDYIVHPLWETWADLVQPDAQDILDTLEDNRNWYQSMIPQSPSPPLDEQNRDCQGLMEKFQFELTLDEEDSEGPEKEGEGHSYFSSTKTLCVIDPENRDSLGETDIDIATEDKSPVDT
Chain of Cytochrome P450 1A2 (Homo sapiens) (P05177 whole entry, looked up): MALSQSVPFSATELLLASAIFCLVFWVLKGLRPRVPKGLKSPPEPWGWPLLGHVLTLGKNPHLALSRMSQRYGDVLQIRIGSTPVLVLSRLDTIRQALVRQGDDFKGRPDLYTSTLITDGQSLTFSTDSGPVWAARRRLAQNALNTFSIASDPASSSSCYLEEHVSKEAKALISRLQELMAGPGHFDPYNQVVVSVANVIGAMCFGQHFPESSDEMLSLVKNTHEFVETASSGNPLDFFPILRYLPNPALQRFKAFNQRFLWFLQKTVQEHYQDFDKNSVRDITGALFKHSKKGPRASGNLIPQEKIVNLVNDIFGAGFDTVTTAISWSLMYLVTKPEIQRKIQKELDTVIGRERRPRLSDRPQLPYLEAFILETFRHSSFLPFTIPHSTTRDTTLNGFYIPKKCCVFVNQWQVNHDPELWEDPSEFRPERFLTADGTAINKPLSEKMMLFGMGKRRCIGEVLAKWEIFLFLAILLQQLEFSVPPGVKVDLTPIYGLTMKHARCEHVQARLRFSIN
Chain of Luciferin 4-monooxygenase (Photinus pyralis) (P08659 whole entry, looked up): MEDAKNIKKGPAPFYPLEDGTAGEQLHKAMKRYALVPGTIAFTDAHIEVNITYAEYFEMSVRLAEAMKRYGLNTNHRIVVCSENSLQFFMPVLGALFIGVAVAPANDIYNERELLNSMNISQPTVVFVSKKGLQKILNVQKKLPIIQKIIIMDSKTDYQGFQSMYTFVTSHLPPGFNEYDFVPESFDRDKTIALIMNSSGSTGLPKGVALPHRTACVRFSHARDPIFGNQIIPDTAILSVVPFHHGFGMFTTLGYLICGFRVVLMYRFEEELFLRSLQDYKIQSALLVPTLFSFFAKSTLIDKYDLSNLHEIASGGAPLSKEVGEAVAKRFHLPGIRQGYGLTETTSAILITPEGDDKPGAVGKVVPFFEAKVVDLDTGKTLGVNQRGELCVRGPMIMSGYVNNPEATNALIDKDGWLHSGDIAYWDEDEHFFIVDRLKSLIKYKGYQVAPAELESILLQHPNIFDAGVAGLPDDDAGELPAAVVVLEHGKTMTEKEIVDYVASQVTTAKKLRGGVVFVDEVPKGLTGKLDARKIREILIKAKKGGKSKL
Chain of ATP-dependent 6-phosphofructokinase (Trypanosoma brucei brucei) (O15648 whole entry, looked up): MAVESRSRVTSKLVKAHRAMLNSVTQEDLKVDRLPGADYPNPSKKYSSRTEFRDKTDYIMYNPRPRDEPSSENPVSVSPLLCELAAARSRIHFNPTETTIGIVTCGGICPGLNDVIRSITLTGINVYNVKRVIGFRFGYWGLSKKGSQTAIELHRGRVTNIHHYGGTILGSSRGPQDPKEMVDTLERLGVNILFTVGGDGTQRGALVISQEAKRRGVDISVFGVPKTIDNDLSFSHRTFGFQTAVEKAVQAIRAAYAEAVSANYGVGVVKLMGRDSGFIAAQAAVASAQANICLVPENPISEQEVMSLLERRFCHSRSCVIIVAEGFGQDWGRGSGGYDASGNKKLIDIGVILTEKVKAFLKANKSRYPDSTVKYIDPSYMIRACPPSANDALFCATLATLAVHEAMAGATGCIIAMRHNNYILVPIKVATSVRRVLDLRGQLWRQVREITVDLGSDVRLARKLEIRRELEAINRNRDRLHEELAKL

CO/N=C(\C(=O)N[C@@H]1C(=O)N2C(C(=O)[O-])=C(C[N+]3(C)CCCC3)CS[C@@H]12)c1csc(N)n1
inactive: activity change, negative = inhibition [1] 2.79% [at 17.2 µM] | Potency [2] | activity change, negative = inhibition [3] -16.9% [at 17.2 µM] | activity, negative = inhibition [4] 11.5% [at 17.2 µM] | Potency [5] | Potency [6] | outcome [7] | outcome [8] | Potency [9] | Potency [10] | outcome [11] | activity, negative = inhibition ([12]; parasite line A) 2.78% | activity, negative = inhibition ([12]; parasite line B) 10.9% | Potency (3D7) | Potency (7G8) | Potency (AA1029) | Potency (AS120) | Potency (ATS189) | Potency (ATS95) | Potency (C2A) | Potency (CP185) | Potency (CP191) | Potency (CP192) | Potency (CP194) | Potency (CP201) | Potency (CP203) | Potency (CP211) | Potency (CP215) | Potency (CP217) | Potency (CP237) | Potency (CP238) | Potency (CP247) | Potency (CP250) | Potency (CP252) | Potency (CP256)

From PubChem BioAssay (NCATS)
